The source of these data is PubChem BioAssay (EPA / NIEHS).

Molecules are shown by their SMILES. Inconclusive results are not listed. Calls of active or inactive are those of the source. How the source made its calls: active means hit-call score of the fitted dose curve at least 0.9, where 1 is the maximum; inconclusive means response in the unintended direction; inactive means score below 0.9.

Chain of human Ephrin type-A Receptor 1 (EphA1), EPHA1 (gene 2041) (P21709 whole entry, looked up): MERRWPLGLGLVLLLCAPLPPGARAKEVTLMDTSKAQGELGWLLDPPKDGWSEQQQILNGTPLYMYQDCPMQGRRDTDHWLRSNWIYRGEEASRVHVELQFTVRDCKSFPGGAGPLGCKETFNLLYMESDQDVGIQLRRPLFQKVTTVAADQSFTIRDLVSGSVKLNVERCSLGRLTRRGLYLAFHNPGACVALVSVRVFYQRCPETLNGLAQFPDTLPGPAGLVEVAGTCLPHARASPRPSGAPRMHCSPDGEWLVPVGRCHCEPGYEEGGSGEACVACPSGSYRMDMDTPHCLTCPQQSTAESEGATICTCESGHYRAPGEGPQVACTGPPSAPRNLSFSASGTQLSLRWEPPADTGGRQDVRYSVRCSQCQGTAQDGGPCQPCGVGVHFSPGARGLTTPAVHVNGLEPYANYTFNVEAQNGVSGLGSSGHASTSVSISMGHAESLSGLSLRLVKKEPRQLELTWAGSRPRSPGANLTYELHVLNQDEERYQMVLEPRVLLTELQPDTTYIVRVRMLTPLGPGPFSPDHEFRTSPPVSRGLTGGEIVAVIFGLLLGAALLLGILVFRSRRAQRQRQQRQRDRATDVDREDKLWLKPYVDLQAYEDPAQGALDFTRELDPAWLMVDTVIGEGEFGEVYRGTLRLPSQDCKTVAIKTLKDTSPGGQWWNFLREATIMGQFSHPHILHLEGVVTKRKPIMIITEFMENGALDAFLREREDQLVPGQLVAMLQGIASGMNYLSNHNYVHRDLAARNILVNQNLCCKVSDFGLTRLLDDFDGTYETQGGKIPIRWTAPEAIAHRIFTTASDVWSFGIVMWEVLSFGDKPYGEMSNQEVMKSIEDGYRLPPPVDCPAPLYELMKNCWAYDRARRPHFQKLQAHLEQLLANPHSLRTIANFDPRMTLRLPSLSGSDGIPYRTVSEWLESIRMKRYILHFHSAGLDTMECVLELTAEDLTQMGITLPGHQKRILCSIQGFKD
Chain of human Phosphodiesterase 10 (PDE10), PDE10A (gene 10846) (Q9Y233 whole entry, looked up): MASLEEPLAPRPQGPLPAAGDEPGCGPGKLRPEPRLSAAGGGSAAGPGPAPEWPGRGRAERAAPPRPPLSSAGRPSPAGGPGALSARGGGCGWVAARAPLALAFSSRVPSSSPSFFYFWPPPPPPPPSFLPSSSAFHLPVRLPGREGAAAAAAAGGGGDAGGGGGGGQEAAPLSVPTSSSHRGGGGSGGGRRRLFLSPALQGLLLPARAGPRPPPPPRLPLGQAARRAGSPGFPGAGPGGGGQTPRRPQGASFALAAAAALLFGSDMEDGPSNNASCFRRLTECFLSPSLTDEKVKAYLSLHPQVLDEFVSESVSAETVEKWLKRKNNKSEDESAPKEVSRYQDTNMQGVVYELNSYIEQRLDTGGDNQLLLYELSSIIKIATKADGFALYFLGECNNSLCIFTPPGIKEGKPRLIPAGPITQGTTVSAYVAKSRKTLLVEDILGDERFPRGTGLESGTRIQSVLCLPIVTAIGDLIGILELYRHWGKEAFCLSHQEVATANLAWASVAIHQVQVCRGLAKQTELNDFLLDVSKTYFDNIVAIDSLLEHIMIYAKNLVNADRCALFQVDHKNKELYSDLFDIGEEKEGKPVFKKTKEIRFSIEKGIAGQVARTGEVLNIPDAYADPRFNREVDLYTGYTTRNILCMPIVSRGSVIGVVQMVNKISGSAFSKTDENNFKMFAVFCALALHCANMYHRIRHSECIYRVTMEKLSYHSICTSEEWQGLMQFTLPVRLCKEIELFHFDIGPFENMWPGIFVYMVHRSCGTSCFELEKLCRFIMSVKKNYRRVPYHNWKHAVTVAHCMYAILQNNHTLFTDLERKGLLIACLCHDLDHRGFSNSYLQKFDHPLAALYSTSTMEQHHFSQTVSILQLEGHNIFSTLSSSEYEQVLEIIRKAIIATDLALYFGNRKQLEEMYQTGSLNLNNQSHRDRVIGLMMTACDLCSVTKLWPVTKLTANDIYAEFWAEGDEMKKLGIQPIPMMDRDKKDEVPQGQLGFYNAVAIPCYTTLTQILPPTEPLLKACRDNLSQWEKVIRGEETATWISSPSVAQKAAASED
Chain of human Matrix Metalloproteinase-9 (MMP9), MMP9 (gene 4318) (P14780 whole entry, looked up): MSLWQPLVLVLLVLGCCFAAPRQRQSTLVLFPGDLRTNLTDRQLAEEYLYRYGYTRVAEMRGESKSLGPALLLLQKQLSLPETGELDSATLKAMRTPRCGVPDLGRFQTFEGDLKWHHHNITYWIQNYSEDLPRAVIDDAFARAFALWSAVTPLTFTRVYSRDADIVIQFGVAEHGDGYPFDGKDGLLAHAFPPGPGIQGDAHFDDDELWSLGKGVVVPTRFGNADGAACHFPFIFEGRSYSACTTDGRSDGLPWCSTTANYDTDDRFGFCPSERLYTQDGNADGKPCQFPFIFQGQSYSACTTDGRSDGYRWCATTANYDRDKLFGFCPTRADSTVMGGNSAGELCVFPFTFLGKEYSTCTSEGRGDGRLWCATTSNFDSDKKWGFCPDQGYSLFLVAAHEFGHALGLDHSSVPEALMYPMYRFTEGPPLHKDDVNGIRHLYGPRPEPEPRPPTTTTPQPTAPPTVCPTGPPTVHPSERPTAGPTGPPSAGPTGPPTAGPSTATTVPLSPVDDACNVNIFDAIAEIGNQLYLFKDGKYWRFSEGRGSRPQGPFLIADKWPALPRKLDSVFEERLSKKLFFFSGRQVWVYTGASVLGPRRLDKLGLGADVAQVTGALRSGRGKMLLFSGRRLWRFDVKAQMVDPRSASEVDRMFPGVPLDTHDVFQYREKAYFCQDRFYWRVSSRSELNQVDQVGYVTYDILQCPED

The first experiment concerns the target human Ephrin type-A Receptor 1 (EphA1), EPHA1 (gene 2041) (UniProt P21709). The experiment in a line: NVS_ENZ_hEphA1: NovaScreen (NVS) Enzymatic Assay for human Ephrin type-A Receptor 1 (EphA1) (AID 2283158).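 Further: activity is signal loss versus DMSO meaning EphA1 kinase inhibition.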 In a few lines: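 Recombinant kinase, fluorescent substrate, mobility-shift separation, fluorescence read at 1 h. Single-point duplicates at 25 uM; hits (e.g., ≥30% inhibition) run singleton concentration-response, max 50 uM. DMSO = negative control/baseline.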
By AC50 is commonly meant the midpoint of the concentration-response curve, whichever way the signal moves. On to `OCCCCC(O)CO` (configuration not stated), for which the AC50 was 5.49 µM (active).
On the same count and under the same terms, the value for `Cc1ncc([N+](=O)[O-])n1CCO` was 11.7 µM (active).
On to `C=CC(=O)OCCCC`, for which the compound was called inactive.
The same measure, in the same setting: the value for `CCOc1ccc(NC(=O)CC(C)=O)cc1` was “inactive”.

A further experiment addresses human Matrix Metalloproteinase-9 (MMP9), MMP9 (gene 4318) (UniProt P14780). The experiment in a line: NVS_ENZ_hMMP9: NovaScreen (NVS) Enzymatic Assay for human Matrix Metalloproteinase-9 (MMP9) (AID 2283190).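 Further: cell-free recombinant MMP9 protease activity read by fluorescent substrate signal; active means inhibition seen as loss of fluorescence signal versus DMSO.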 In a few lines:
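Inhibition was scored as loss of fluorescence signal against DMSO controls. The recombinant protease was exposed to chemicals for 1 hour before reading; initial testing used 25 uM in duplicate.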
As to `c1ccc2[nH]cnc2c1`, the half-maximal activity concentration (AC50) was 7.49 µM (active).
The same measure, in the same setting: the value for `CCC(C)=O` was 6.96 µM (active).
With `C=CCCCCCCCCCC`, the compound was classed as inactive.
As to `CC(C)CC(C)CC(O)CC(C)C` (configuration not stated), the AC50 was 5.13 µM (active).
The same measure, in the same setting: the value for `C=C(C#N)C(=O)OCC` was 8.63 µM (active).

For a further experiment, the target named is human Phosphodiesterase 10 (PDE10), PDE10A (gene 10846) (UniProt Q9Y233). The experiment in a line: NVS_ENZ_hPDE10: NovaScreen (NVS) Enzymatic Assay for human Phosphodiesterase 10 (PDE10) (AID 2283195). In a few lines:
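Biochemical single-readout PDE10A assay, cell-free, extracted protein. Compounds first screened at 25 uM in duplicate, hits then titrated to 50 uM max. Activity measured after 1 h; loss-of-signal fitted against DMSO negative control.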
Regarding `COc1ccc(OC)c(N=Nc2c(O)ccc3ccccc23)c1`, the concentration at half-maximal activity (AC50) was 42.3 µM (active).
For the compound `O=CN1CCOCC1`, the compound was called inactive.
On the same count and under the same terms, the value for `CC(C)Nc1nc(N)nc(Cl)n1` was “inactive”.
Turning to `O=[N+]([O-])c1cccc(Cl)c1`, the AC50 is 25 µM (active).
As to `OCCCCC(O)CO` (configuration not stated), the AC50 was 40.4 µM (active).
Turning to `Cc1ncc([N+](=O)[O-])n1CCO`, the compound was classed as inactive.
On to `COc1cccc(OC)c1O`, for which the call was inactive.
Same read-out and setting: the value for `CCC1CCCCC1` was “inactive”; that for `CC=Cc1ccc(OCC)c(O)c1` was “inactive”.
For the compound `C=CC(=O)OCCCC`, the AC50 is 10.2 µM (active).
For `CS(=O)(=O)c1ccc(C2=C(c3ccccc3)C(=O)OC2)cc1`, the compound was called inactive.
Still for that read-out and setting: the same measure for `O=C1OC(=O)c2c(Br)c(Br)c(Br)c(Br)c21`: “inactive”.
Same read-out and setting: the value for `CCCCC(CC)(CO)CO` was “inactive”.
